The inhibition is the relative decrease from the control value, in per cent.

Hit rate of the full screen: of about 330,000 compounds, about 5,800 (1.8%) were called active. For the sample, actives were picked, then their nearest neighbours and some compounds at random. Unmarked numbers belong to inactive results.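 The calls were made as follows: active = inhibition above about 50% at the single tested dose (limit read from the data); inactive = the rest.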

The target in the assay is Sentrin-specific protease 6 (Homo sapiens) (UniProt Q9GZR1). The experiment in a line: inhibition of human SENP6 catalytic domain – biochemical, luminescence, uHTS, primary screen (AID 2599).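 Also: plate controls were DMSO wells with enzyme for no effect and DMSO wells lacking enzyme for full effect.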 The note with it: Recombinant SENP6 catalytic domain, aminoluciferin luminescence; at 10 µM; stronger effect = higher value.
Sequence of Sentrin-specific protease 6 (Homo sapiens) (Q9GZR1 628-1112 limits assumed): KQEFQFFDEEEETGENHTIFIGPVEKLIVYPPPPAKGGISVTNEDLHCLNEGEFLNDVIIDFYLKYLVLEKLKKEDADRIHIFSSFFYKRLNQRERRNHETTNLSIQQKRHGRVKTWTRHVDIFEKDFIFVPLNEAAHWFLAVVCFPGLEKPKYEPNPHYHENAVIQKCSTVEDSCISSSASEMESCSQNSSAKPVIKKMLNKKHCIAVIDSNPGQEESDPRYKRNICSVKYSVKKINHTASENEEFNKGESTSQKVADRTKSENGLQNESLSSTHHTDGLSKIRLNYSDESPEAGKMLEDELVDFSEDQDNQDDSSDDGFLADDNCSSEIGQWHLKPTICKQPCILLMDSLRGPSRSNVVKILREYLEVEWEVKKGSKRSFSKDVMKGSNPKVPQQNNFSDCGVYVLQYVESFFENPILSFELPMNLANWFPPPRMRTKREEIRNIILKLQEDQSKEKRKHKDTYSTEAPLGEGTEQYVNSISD
For the molecule `Cc1ccc(C(=O)c2c(NC(=O)c3ccccc3)sc(C)c2C)cc1`, the inhibition is -6.69%.

For the molecule `Cc1noc(C)c1/C=N/Nc1ccc2ccccc2n1`, the inhibition was -42.7%.

Regarding `O=C(Nc1ccncc1)c1cc2ccccc2o1`, the inhibition is 63.5% (active).

In the case of `COc1cccc(C(=O)Nc2nc3ccc(S(C)(=O)=O)cc3s2)c1`, the inhibition was 89.1% (active).

For the molecule `O=C(/C(=C/c1cccc(Cl)c1)c1nc2ccccc2[nH]1)c1ccccc1`, the inhibition is -2.12%.

With `Cc1ccc(S(=O)(=O)NCC(=O)N(CC(=O)NC2CCCCC2)Cc2ccco2)cc1`, the inhibition was 1.15%.

Turning to `CC(OC(=O)c1cc2ccccc2[nH]1)C(=O)N(C)c1ccccc1` (stereo not given), the inhibition was -10.7%.

For the molecule `CC(Sc1ccccc1F)C(=O)Nc1cccc(S(=O)(=O)N2CCOCC2)c1` (stereo not given), the inhibition was -4.45%.

With `O=C(N/N=C/c1ccc([N+](=O)[O-])cc1)C(=O)N1CCCC1`, the inhibition was -54.5%.

In the case of `CCOc1cc(/C=N/n2cnnc2)c(Br)cc1O`, the inhibition is 12.6%.

`O=[N+]([O-])c1ccccc1SNc1ccccn1`: the inhibition is -6.35%.

Turning to `Clc1ccc(-c2csc(-c3ccncc3)n2)cc1`, the inhibition was -16.8%.

As to `Cc1cc(NC(=O)c2ccc(F)cc2)ccc1NC(=O)c1ccco1`, the inhibition is 43.7%.

Consider `COc1ccc(C(CC(=O)c2ccccc2)S(=O)(=O)c2ccccc2)cc1` (stereo not given), for which the inhibition was 59.1% (active).

As to `Cc1ccnc2nc(C(=O)Nc3nnc(-c4ccccc4)o3)nn12`, the inhibition was 7.14%.

Take `C[n+]1ccc(C(=O)NCc2ccccc2)cc1`: the inhibition is -12.9%.

As for `COc1ccc2c(c1OC)C(=O)OC2Nc1nc(-c2ccccc2)cs1` (stereo not given), the inhibition is -5.84%.

On to `CCN(CC)S(=O)(=O)c1ccc(C)c(NC(=O)COc2ccc(Br)cc2Cl)c1`, for which the inhibition is 9.17%.

Take `O=Cc1ccc(Oc2cccc(C(F)(F)F)c2)nc1`: the inhibition was 7.02%.

Turning to `CCN(CC)C(=O)CSc1ncnc2c1cnn2-c1ccccc1`, the inhibition was 22.4%.

As for `Cc1csc(SCC(=O)Nc2sccc2C#N)n1`, the inhibition is 88.2% (active).

Regarding `COc1cc(C(=O)OC2CCOC2=O)c([N+](=O)[O-])cc1OC` (stereo not given), the inhibition is -15.4%.

On to `COC(=O)C1=C(C)N(Cc2ccccc2)C(=NCCCOC(C)C)N[C@H]1c1ccccc1`, for which the inhibition is -15.2%.

`COc1ccc(/C=N/OCc2ccccc2C#N)c(OC)c1`: the inhibition is -10.3%.

Take `Cc1cc(O)c(NC(=O)c2ccc(C)c([N+](=O)[O-])c2)cc1C`: the inhibition was -1.6%.

With `COc1ccc(C(C)NC(=S)NC2CCCCC2)cc1OC` (stereo not given), the inhibition is -13.2%.

`CCN1C(=O)c2cccc3c(S(=O)(=O)Nc4ccccc4O)ccc1c23`: the inhibition was -9.84%.

As to `O=C(OCc1ccc(Br)cc1)c1cccc(-c2nnc(-c3ccccc3)o2)c1`, the inhibition is -4%.

Regarding `CN(C(=O)c1ccccc1)c1nccnc1C#N`, the inhibition was 11.5%.

As to `COc1ccc2nc(NC(=O)[C@@H]3CCCN3C(=O)c3cccs3)sc2c1`, the inhibition is 4.51%.

Regarding `COc1ccccc1N1CC(O)=C(c2nc3ccccc3s2)C1=N`, the inhibition is -18.4%.

Turning to `Cc1ccccc1NC(=O)C1CCN(C(=O)NC2CCCCC2)CC1`, the inhibition is -18.9%.

Take `CCOC(=O)N1CCN(c2cc(C)c([N+](=O)[O-])cc2F)CC1`: the inhibition was -3.66%.

With `O=c1c2c(nc3n1CCCCC3)sc1c(O)cccc12`, the inhibition is 51.8% (active).

Consider `O=S(=O)(Cc1nnnn1-c1ccccc1)c1ccccc1`, for which the inhibition is 6.33%.

Regarding `N#CC1=C(N)C(C#N)(C#N)[C@H](c2ccsc2)[C@H]2COCC=C12`, the inhibition is -0.527%.

Regarding `CCOc1cc(CNCc2ccccn2)ccc1OCC(=O)NC(C)(C)C`, the inhibition was 4.74%.

For `CC(C)(C)n1nc2c(c1NC(=O)c1cc3ccccc3o1)CSC2`, the inhibition is 2.49%.

As to `O=C(Nn1cnc2ccccc2c1=O)c1ccccc1`, the inhibition was -4.91%.

As for `Cc1cccc(NC(=O)COc2ccc(Br)cc2C)n1`, the inhibition is 69.2% (active).

Turning to `C=CCC[C@H](Cc1ccc(F)cc1)C(=O)OC[C@H](C)NC(=O)[C@H](CC=C)CC(=O)N(CCO)Cc1ccccc1`, the inhibition was -7.07%.

As to `O=C(Nc1ccc(F)cc1)c1cc2c(s1)CCCC2`, the inhibition was 89% (active).

For `COc1ccc(C(=O)Nc2ccccc2C(=O)N/N=C/c2ccccc2OC)cc1`, the inhibition is 66.7% (active).

As to `CC(=O)Nc1ccc(/C=C/C(=O)c2ccccc2)cc1`, the inhibition was -17%.

With `CC(C)(C)NC(=O)Cn1c(SCC(=O)Nc2nccs2)nc2ccccc21`, the inhibition was 1.04%.

Turning to `C/C(=N\NC(=O)c1ccc(C)cc1)C1C(=O)c2ccccc2C1=O`, the inhibition is 92.3% (active).

On to `COc1ccc(C(=O)C2CCCN(C(=O)c3cc(C)on3)C2)cc1F` (stereo not given), for which the inhibition is 4.97%.

With `CCOC(=O)C1C(=O)NCC1c1ccccc1` (stereo not given), the inhibition is -10.2%.

Regarding `O=C(NCCS(=O)(=O)N1CCN(c2ccccc2)CC1)c1ccco1`, the inhibition was 6.25%.

`COC(=O)CCSc1nccn1Cc1ccccc1`: the inhibition is -11%.

In the case of `O=C(COC(=O)c1c2c(nc3ccccc13)CCCC2)c1ccc(Br)s1`, the inhibition is -21.7%.

Consider `Cc1cccc(N=Nc2c(C)[nH]n(-c3ccccc3)c2=O)c1`, for which the inhibition is -17.2%.

As to `CCN(CC)S(=O)(=O)c1ccc(-c2cn3ccc(C)cc3n2)cc1`, the inhibition was 11.7%.

In the case of `O=C(Nc1ccc(C(=O)O)c(O)c1)c1ccccc1`, the inhibition was 83.4% (active).

As for `CC(=O)Nc1cccc(-c2nc3ccccc3s2)c1C`, the inhibition is -16.1%.

As for `NC1=NN(c2cccc(C(=O)O)c2)C(=O)C1`, the inhibition is 3.51%.

As to `CC(C)CC(=O)N/C(N)=N/c1nc2ccccc2s1`, the inhibition is 29.7%.

With `CC(C)C(=O)NCc1cc(-c2ccc(Cl)cc2)no1`, the inhibition was -26.7%.

On to `COc1ccc(CNC(=O)COc2ccccc2C(=O)c2cnn(-c3ccccc3)c2)cc1OC`, for which the inhibition was 82.5% (active).

As to `N#Cc1ccc(OCc2nnc(-c3ccc([N+](=O)[O-])cc3)o2)cc1`, the inhibition was -4.94%.

The values are drawn from PubChem BioAssay AID2599 (Sanford-Burnham Center for Chemical Genomics, 2010).
